Most compounds without a hit are left out; they make up all but 9.9% or so of the library.
KDM4E inh – qHTS Assay for Inhibitors of Human Jumonji Domain Containing 2E (JMJD2E); Lysine-specific demethylase 4E (Homo sapiens), B2RXH2; JMJD2E catalytic domain, FDH-coupled NADH fluorescence (FDH is formaldehyde dehydrogenase); Potency, µM (top dose mostly 57.1 µM), for the others: at the top dose activity change, negative = inhibition, hits mostly inhibitors; 230,000 compounds, 1.6% hits; AID 2147, 2009;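 also: 0% = wells with enzyme and -100% = buffer wells without enzyme; nearly all actives have a fitted effect of over 50% in size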
Tau FP inhib – qHTS for Inhibitors of Tau Fibril Formation, Fluorescence Polarization; Microtubule-associated protein tau (Homo sapiens), P10636; K18 P301L tau heparin fibrillization, Alexa594 FP, 6 h; Potency, µM (series often up to 57.7 µM), inactives show at the highest dose activity, negative = inhibition, hits mostly inhibitors; 280,000 compounds, 0.39% hits; active = well fitted curve in the direction sought with a large enough effect; inconclusive = small, poorly fitted or top-dose-only effect, or another doubt; inactive = no such curve, though single readings can be large; an effect the other way counts as inactive or inconclusive; also: nearly all actives have a fitted effect of over 55% in size
Target sequence (P10636 561-689 P618L limits assumed): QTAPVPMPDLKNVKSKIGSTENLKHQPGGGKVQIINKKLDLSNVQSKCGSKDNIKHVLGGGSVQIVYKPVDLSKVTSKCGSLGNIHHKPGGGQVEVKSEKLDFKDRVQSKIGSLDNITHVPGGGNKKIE
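Quantitative HTS format: compounds meet 15 uM recombinant K18 P301L tau and Alexa 594-tau tracer in 100 mM sodium acetate pH 7; 20 uM heparin triggers fibrillization at 37 C over 6 hr; FP gives the signal.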
HPGD inh – qHTS Assay for Inhibitors of HPGD (15-Hydroxyprostaglandin Dehydrogenase) | purified HPGD, NADH fluorescence kinetic, PGE2 substrate | Potency, µM, for inactives: at the top dose activity change, negative = inhibition, hits mostly inhibitors | 150,000 compounds, 4.3% hits | 15-hydroxyprostaglandin dehydrogenase [NAD(+)] (Homo sapiens), P15428 | AID 894, 2007
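20 nM HPGD preincubated 15 min at room temperature with compound in 50 mM Tris-HCl pH 8, 0.01% Tween 20. Started with 1 mM NAD+ and 30 uM prostaglandin E2; NADH fluorescence (360/450 nm) read 5 times over 30-s intervals, last minus first.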
Tau fluor counter – Counterscreen qHTS for Inhibitors of Tau Fibril Formation, Fluorescence Polarization | tau K18 P301L Alexa594 fluorescence, heparin fibrillization | 280,000 compounds, 0.93% hits | Potency, µM (series often up to 57.7 µM), inactives show at the highest dose activity change, negative = decrease | AID 1463, 2008; active = well fitted curve in the direction sought with a large enough effect; inconclusive = small, poorly fitted or top-dose-only effect, or another doubt; inactive = no such curve, though single readings can be large; an effect the other way counts as inactive or inconclusive; also: nearly all actives have a fitted effect of over 55% in size
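Human K18 P301L tau (15 uM unlabeled plus 0.24 uM Alexa 594-labeled, final) in 100 mM sodium acetate pH 7 was mixed with compound and 20 uM heparin and incubated 6 hr at 37 C.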
Tau ThT inhib – qHTS for Inhibitors of Tau Fibril Formation, Thioflavin T Binding; Microtubule-associated protein tau (Homo sapiens), P10636; 270,000 compounds, 2.1% hits; AID 1460, 2008; Potency, µM (titrated, usually from 57.4 µM), for the others: at the highest dose activity, negative = inhibition, most hits filed as inhibitors; recombinant tau K18 P301L (four-repeat tau fragment), heparin-induced fibrillization, ThT fluorescence; active = well fitted curve in the direction sought with a large enough effect; inconclusive = small, poorly fitted or top-dose-only effect, or another doubt; inactive = no such curve, though single readings can be large; an effect the other way counts as inactive or inconclusive; also: nearly all actives have a fitted effect of over 55% in size
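In this qHTS, human K18 P301L tau is incubated with compound and heparin for 6 hr at 37 C, and Thioflavin T fluorescence then reports fibril load.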
ALDH1A1 inh – qHTS Assay for Inhibitors of Aldehyde Dehydrogenase 1 (ALDH1A1); Aldehyde dehydrogenase 1A1 (Homo sapiens), P00352; Purified ALDH1A1, NADH fluorescence, propionaldehyde substrate; Potency, µM (doses to about 75.3 µM), for the others: top-dose activity, negative = inhibition, actives largely listed as inhibitors; 220,000 compounds, 7.3% hits;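 also: plate controls were no enzyme wells and a reference inhibitor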
Target sequence (P00352 whole entry, looked up): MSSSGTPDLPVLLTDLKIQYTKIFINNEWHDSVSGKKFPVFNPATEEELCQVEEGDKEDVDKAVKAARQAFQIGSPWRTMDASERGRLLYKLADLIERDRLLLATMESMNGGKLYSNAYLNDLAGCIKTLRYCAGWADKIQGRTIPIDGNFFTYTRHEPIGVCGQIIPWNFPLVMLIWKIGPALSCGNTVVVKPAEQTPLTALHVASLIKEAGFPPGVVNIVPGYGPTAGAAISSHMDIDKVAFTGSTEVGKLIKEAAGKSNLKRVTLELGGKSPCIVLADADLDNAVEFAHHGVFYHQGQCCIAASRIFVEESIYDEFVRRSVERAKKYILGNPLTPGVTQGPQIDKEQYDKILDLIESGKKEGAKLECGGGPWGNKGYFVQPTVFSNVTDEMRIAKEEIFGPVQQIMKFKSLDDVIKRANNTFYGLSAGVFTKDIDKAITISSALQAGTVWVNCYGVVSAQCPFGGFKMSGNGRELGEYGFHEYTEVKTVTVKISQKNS
* = called active by the depositor; ! = a repeat was not active; [ ] = remark or other dose. Unless noted, calls follow the shape of the dose curve; as a rule, active = well fitted inhibition curve with a large enough effect (not every such curve was filed as active); inconclusive = small, poorly fitted or top-dose-only effect, or another doubt; inactive = no such curve, though single readings can be large or run the other way. Unless noted, % is scaled to controls: 0 for no effect and ±100 for the full control effect; potency is read from the fitted curve at half-maximal effect.

CCN(CC)S(=O)(=O)c1ccc2oc(SCC3CN=C(c4ccc(OC)cc4)S3)nc2c1 (stereo unspecified) was read as KDM4E inh inconclusive, Tau FP inhib -5%, HPGD inh 14µM*, Tau fluor counter -24%, Tau ThT inhib inconclusive and ALDH1A1 inh 22µM*.
Screening CCCCC(=O)Oc1ccc2oc(-c3ccc(OC)cc3)cc(=O)c2c1 returned Tau FP inhib -6%, Tau fluor counter -23% and Tau ThT inhib inconclusive.
For Cc1cc(OCC(=O)N(C)C)c2c(-c3ccccc3)cc(=O)oc2c1 the results were KDM4E inh -13%, Tau FP inhib 9%, HPGD inh -18%, Tau fluor counter -9%, Tau ThT inhib -10% and ALDH1A1 inh inconclusive.
O=Nc1ccc(NO)cc1 was read as HPGD inh -25% and ALDH1A1 inh 10µM*.
For O=Nc1c(O)n(Cc2ccc(Cl)cc2)c2ccccc12 the results were KDM4E inh -2%, Tau FP inhib -8%, HPGD inh -29%, Tau fluor counter -13%, Tau ThT inhib -17% and ALDH1A1 inh 26%.
`Oc1ccc(C2=Nn3c(nnc3-c3ccco3)SC2)cc1O` gave KDM4E inh 2%, Tau FP inhib -5%, HPGD inh 14µM*, Tau fluor counter 2%, Tau ThT inhib -2% and ALDH1A1 inh 8.9µM*.
N#C/C(=C\c1ccc(N2CCCCC2)o1)C(N)=O was read as KDM4E inh -20%, Tau FP inhib 9%, Tau fluor counter 0%, Tau ThT inhib inconclusive and ALDH1A1 inh -11%.
Screening COc1cccc2c1NC(C(=O)O)C1CC=CC21 (stereo unspecified) returned KDM4E inh inconclusive, Tau FP inhib inconclusive, HPGD inh inconclusive, Tau fluor counter inconclusive, Tau ThT inhib 16µM* and ALDH1A1 inh 8.9µM*.
Screening CC1CC(C)CN(C(=O)/C=C/c2ccc([N+](=O)[O-])s2)C1 (stereo unspecified) returned KDM4E inh -3%, Tau FP inhib 8%, Tau fluor counter -13%, Tau ThT inhib -16% and ALDH1A1 inh 2.8µM*.
`Cc1ccc(C)c(-n2c(SCC(=O)NCC3CCCO3)nnc2-c2ccoc2C)c1` (stereo unspecified) gave KDM4E inh -5%, Tau FP inhib 28µM*, HPGD inh -15%, Tau fluor counter -15%, Tau ThT inhib inconclusive and ALDH1A1 inh inconclusive.
For CN1C(=O)CC(N2CCN(C(=O)CN3CCCC3)CC2)C1=O (stereo unspecified) the results were KDM4E inh 4%, Tau FP inhib -2%, HPGD inh 0%, Tau fluor counter -7%, Tau ThT inhib -5% and ALDH1A1 inh 3%.
COc1ccc(NC(=O)/C(Cl)=C(/Cl)S(=O)(=O)Cc2ccc(C)cc2)cn1 was read as KDM4E inh -3%, Tau FP inhib inconclusive, HPGD inh -7%, Tau fluor counter -25%, Tau ThT inhib 8.9µM* and ALDH1A1 inh 2.5µM*.
CN(C)S(=O)(=O)c1cccc(NC(=S)N2CCc3ccccc32)c1 was read as KDM4E inh -7%, Tau FP inhib -8%, Tau fluor counter inconclusive, Tau ThT inhib -12% and ALDH1A1 inh 18µM*.
C=CCNC(=S)Nc1cc(S(=O)(=O)N2CCOCC2)ccc1-n1cncn1 was read as KDM4E inh 4%, Tau FP inhib -2%, HPGD inh -11%, Tau fluor counter -11%, Tau ThT inhib -7% and ALDH1A1 inh 4.5µM*.
`Cc1ccccc1C(=O)NC(=S)Nc1ccccc1N1CCCC1` gave KDM4E inh -6%, Tau FP inhib 3%, Tau fluor counter inconclusive, Tau ThT inhib -16% and ALDH1A1 inh 25µM*.
`Cc1ccc(CNC(=O)[C@H]2C[C@@H]2[C@H](NP(=O)(c2ccccc2)c2ccccc2)c2ccccc2)c(F)c1F` gave KDM4E inh 7%, Tau FP inhib -6%, HPGD inh -8%, Tau fluor counter -6%, Tau ThT inhib -6% and ALDH1A1 inh -5%.
Screening Cc1ccc(OCC(=O)OCc2cc(=O)n3ccsc3n2)cc1C returned Tau FP inhib 3%, Tau fluor counter 7% and Tau ThT inhib 3%.
O=C(O)c1ccc(CSc2nc3ccc(N4C(=O)C5C6C=CC(C6)C5C4=O)cc3s2)cc1 (stereo unspecified) was read as KDM4E inh 4%, Tau FP inhib -10%, HPGD inh 16µM*, Tau fluor counter -2%, Tau ThT inhib inconclusive and ALDH1A1 inh 28µM*.
Screening N#CC1=C(N)SC(N)=C(C#N)C1CCc1ccccc1 returned KDM4E inh inconclusive, Tau FP inhib -7%, HPGD inh 14µM*, Tau fluor counter -20%, Tau ThT inhib inconclusive and ALDH1A1 inh inconclusive.
`O=C(O)c1ccc(N/N=C/C=C/c2ccccc2)cc1` gave KDM4E inh -26%, Tau FP inhib -7% and Tau fluor counter -26%.
O=C(CSc1nnc(CNc2ccccc2)o1)c1ccc2c(c1)OCCO2 was read as KDM4E inh 0%, Tau FP inhib -4%, HPGD inh -10%, Tau fluor counter -25%, Tau ThT inhib inconclusive and ALDH1A1 inh 14µM*.
COc1cccc(C(=O)Nc2ccc3nc(SCC(=O)N4CCOCC4)sc3c2)c1 was read as Tau FP inhib -14%, Tau fluor counter -29% and Tau ThT inhib -8%.
For CC[n+]1c(/C=C/C=C/N(C(C)=O)c2ccccc2)sc2cc(OC)ccc21 the results were KDM4E inh inconclusive, Tau FP inhib 12%, HPGD inh -8%, Tau fluor counter 4µM*[fluorescent], Tau ThT inhib 13µM* and ALDH1A1 inh inconclusive.

Bioassay records from PubChem.
